From PubChem BioAssay (EPA / NIEHS)
Results filed as inconclusive are left out. Activity calls are given as the source filed them. Rule for the calls, unless noted: active = hit-call score of the fitted dose curve at least 0.9, where 1 is the maximum; inconclusive = response in the unintended direction; inactive = score below 0.9.

What was measured:
[1] = target: Peroxisome proliferator-activated receptor gamma (Homo sapiens) (UniProt P37231); test: ATG_hPPARg_XSP2: Attagene TRANS-FACTORIAL Multi-Species (XSP2) HepG2 Assay for human Peroxisome Proliferator-activated Receptor gamma (PPARg) (AID 2283829);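 note: actives raise reporter mRNA above DMSO so AC50 reflects PPARg activation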
Chain of Peroxisome proliferator-activated receptor gamma (Homo sapiens) (P37231 whole entry, looked up, the tested form may be a part): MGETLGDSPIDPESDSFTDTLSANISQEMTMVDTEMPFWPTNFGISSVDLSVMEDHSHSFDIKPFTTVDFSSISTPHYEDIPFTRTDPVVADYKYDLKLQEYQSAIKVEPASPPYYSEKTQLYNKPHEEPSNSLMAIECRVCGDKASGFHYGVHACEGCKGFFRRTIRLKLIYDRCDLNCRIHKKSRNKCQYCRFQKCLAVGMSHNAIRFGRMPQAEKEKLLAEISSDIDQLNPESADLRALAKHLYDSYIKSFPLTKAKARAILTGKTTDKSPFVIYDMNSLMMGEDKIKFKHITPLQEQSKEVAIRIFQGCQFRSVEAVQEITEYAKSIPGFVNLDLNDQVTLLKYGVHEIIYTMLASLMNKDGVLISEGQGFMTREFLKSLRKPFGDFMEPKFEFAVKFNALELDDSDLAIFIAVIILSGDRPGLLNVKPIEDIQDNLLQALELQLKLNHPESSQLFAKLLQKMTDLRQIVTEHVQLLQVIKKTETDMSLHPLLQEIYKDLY
Outline: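 Reporter transcripts were measured by RT-PCR, fluorescent labeling, HpaI digestion and capillary electrophoresis, relative to DMSO, 24 h post-dosing. Transiently transfected HepG2 expressed NR-Gal4 chimeras regulating GAL4-UAS reporters; medium contained 3 nM 6-alpha-fluorotestosterone plus 1.5 nM norgestrel.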

[2] = target: Nuclear receptor subfamily 1 group I member 2 (Mus musculus) (UniProt O54915); test: ATG_mPXR_XSP2: Attagene TRANS-FACTORIAL Multi-Species (XSP1) HepG2 Assay for mouse Pregnane X Receptor (PXR) (AID 2283831)
Chain of Nuclear receptor subfamily 1 group I member 2 (Mus musculus) (O54915 whole entry, looked up, the tested form may be a part): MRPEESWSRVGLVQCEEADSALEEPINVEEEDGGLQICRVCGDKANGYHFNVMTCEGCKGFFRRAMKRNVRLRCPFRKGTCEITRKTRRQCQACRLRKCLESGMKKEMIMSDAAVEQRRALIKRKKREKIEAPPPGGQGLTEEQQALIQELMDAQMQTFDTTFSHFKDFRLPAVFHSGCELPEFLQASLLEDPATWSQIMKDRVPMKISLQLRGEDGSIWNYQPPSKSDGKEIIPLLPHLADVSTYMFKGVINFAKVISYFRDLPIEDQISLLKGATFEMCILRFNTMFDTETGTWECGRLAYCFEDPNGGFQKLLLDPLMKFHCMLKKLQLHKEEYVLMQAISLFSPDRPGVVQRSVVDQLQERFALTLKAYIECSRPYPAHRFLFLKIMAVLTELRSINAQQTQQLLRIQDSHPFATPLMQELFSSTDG
Outline: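 Reporter transcripts measured after 24 h dosing by RT-PCR with 6-FAM labelling, HpaI digestion and capillary electrophoresis. Transiently transfected HepG2 with NR-Gal4 chimeras; increase over DMSO baseline scored.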

[3] = target: zebrafish Thyroid Hormone Receptor alpha (TRa), thraa (gene 30670) (UniProt Q98867); test: ATG_zfTRa_XSP2: Attagene TRANS-FACTORIAL Multi-Species (XSP1) HepG2 Assay for zebrafish Thyroid Hormone Receptor alpha (TRa) (AID 2283832);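 note: actives raise zebrafish TRa-Gal4 reporter transcript above DMSO baseline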
Chain of zebrafish Thyroid Hormone Receptor alpha (TRa), thraa (gene 30670) (Q98867 whole entry, looked up, the tested form may be a part): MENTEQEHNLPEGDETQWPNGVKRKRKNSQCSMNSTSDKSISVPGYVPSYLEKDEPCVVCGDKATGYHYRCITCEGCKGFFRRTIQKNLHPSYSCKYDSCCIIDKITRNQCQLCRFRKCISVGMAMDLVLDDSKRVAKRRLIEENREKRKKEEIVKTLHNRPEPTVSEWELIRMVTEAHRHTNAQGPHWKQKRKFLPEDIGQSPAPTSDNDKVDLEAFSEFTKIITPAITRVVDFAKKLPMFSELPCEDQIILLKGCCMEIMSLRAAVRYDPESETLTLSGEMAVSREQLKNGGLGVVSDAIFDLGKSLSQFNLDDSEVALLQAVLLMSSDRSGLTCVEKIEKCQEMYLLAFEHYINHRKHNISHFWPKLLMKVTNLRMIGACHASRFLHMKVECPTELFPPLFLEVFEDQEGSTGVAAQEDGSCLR
Outline: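 HepG2 transiently transfected with GAL4-UAS reporter units and chimeric zebrafish TRa-Gal4; reporter mRNA quantified after 24 h dosing by RT-PCR, HpaI digestion and capillary electrophoresis fluorescence. Gain of signal vs DMSO; XSP2 medium contains 3 nM 6-alpha-fluorotestosterone, 1.5 nM norgestrel.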

[4] = ATG_M_61_XSP2: Attagene TRANS-FACTORIAL Multi-Species (XSP2) HepG2 Assay for M61 Transcription Factor (Internal Marker) (AID 2283835; active = hit-call score of the fitted dose curve at least 0.9, where 1 is the maximum; inactive = score below 0.9;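 note: reporter mRNA of an internal background marker read by RT-PCR and capillary electrophoresis; active means a rise in signal above the DMSO baseline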)
Procedure: (§1) ATG_XSP2_multi-species_TRANS is a cell-based, multiplexed assay created by modifying the existing Attagene TRANS-FACTORIAL system to include a panel of nuclear receptors from some or all the following species: human (Homo sapiens), mouse (Mus musculus), frog (Xenopus laevis), zebrafish (Danio rerio), chicken (Gallus gallus), and turtle (Chrysemys picta). The ECOTOX-FACTORIAL format uses HepG2, a human liver cell line, with measurements taken at 24 hours after chemical dosing in a 24-well plate. Xsp2 included 3 nM 6-alpha-fluorotestosterone and 1.5 nM norgestrel to stimulate the androgen receptor.ATG_M_61_XSP2 is one of 29 assay components measured or calculated from the ATG_XSP2_multi-species_TRANS assay. It is designed to make measurements of mRNA induction, a form of inducible reporter, as detected with fluorescence intensity signals by Reverse transcription polymerase chain reaction (RT-PCR) and Capillary electrophoresis technology.This assay endpoint, ATG_M_61_XSP2, was analyzed in the positive analysis fitting direction relative to DMSO as the negative control and baseline of activity. […] Furthermore, this assay endpoint can be referred to as a secondary readout, because this assay has produced multiple assay endpoints where this one serves a background control function. […]

[5] = target: zebrafish Thyroid Hormone Receptor beta (TRb), thrb (gene 30607) (UniProt Q9PVE4); test: ATG_zfTRb_XSP2: Attagene TRANS-FACTORIAL Multi-Species (XSP1) HepG2 Assay for zebrafish Thyroid Hormone Receptor beta (TRb) (AID 2283836)
Chain of zebrafish Thyroid Hormone Receptor beta (TRb), thrb (gene 30607) (Q9PVE4 whole entry, looked up, the tested form may be a part): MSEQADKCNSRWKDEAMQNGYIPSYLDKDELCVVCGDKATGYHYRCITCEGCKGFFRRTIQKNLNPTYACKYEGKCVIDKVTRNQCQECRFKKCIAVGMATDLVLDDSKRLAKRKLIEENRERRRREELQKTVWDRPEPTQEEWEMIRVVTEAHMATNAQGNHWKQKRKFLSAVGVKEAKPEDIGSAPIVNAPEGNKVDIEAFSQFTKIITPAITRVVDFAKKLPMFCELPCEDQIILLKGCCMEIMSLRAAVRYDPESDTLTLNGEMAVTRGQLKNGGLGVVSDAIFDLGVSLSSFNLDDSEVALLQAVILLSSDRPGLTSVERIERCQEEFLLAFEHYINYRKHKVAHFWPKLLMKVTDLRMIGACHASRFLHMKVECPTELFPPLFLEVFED
Outline: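 HepG2 cells transiently transfected with chimeric zebrafish TRb-GAL4 reporter units, dosed 24 h with 3 nM 6-alpha-fluorotestosterone and 1.5 nM norgestrel present. Reporter mRNA quantified by RT-PCR and capillary electrophoresis; gain fitted against DMSO.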

[6] = target: human Thyroid hormone Receptor alpha (TRa), THRA (gene 7067) (UniProt P10827); test: ATG_hTRa_XSP2: Attagene TRANS-FACTORIAL Multi-Species (XSP2) HepG2 Assay for human Thyroid hormone Receptor alpha (TRa) (AID 2283838)
Chain of human Thyroid hormone Receptor alpha (TRa), THRA (gene 7067) (P10827 whole entry, looked up, the tested form may be a part): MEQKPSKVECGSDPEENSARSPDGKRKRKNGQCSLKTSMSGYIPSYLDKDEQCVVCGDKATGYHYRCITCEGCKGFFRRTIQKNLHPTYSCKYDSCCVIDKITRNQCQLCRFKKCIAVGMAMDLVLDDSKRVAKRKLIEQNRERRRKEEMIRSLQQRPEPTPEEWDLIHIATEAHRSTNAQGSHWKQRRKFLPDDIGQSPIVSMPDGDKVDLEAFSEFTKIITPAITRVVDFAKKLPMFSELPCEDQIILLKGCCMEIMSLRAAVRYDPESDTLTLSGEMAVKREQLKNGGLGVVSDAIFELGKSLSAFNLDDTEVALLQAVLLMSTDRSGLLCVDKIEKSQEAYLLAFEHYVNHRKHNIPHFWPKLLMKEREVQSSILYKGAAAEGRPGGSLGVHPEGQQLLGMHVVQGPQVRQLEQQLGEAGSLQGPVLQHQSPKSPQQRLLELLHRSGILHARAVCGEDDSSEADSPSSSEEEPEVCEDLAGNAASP
Outline: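 HepG2 cells were transiently transfected with GAL4-UAS reporter units for chimeric human TRa-Gal4 and dosed for 24 hours, with 3 nM 6-alpha-fluorotestosterone and 1.5 nM norgestrel present. Reporter mRNA was quantified by RT-PCR, FAM labelling and capillary electrophoresis, with gain of signal fitted versus DMSO.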

[7] = system: turtle Thyroid Hormone Receptor, alpha (TRa), gene 101949057; test: ATG_trTRa_XSP2: Attagene TRANS-FACTORIAL Multi-Species (XSP1) HepG2 Assay for turtle Thyroid Hormone Receptor, alpha (TRa) (AID 2283834);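 note: hits raise reporter mRNA over the DMSO baseline so AC50 marks activators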
Procedure: as §1, with “receptor.ATG_trTRa_XSP2” for “receptor.ATG_M_61_XSP2”, “technology.The” for “technology.This”, “endpoint ATG_trTRa_XSP2” for “endpoint, ATG_M_61_XSP2,”, “primary” for “secondary”, “reporter gene” for “background control”

[8] = target: frog Thyroid hormone Receptor alpha (TRa), thra-a (gene 397942) (UniProt P15204); test: ATG_frTRa_XSP2: Attagene TRANS-FACTORIAL Multi-Species (XSP2) HepG2 Assay for frog Thyroid hormone Receptor alpha (TRa) (AID 2283839)
Chain of frog Thyroid hormone Receptor alpha (TRa), thra-a (gene 397942) (P15204 whole entry, looked up, the tested form may be a part): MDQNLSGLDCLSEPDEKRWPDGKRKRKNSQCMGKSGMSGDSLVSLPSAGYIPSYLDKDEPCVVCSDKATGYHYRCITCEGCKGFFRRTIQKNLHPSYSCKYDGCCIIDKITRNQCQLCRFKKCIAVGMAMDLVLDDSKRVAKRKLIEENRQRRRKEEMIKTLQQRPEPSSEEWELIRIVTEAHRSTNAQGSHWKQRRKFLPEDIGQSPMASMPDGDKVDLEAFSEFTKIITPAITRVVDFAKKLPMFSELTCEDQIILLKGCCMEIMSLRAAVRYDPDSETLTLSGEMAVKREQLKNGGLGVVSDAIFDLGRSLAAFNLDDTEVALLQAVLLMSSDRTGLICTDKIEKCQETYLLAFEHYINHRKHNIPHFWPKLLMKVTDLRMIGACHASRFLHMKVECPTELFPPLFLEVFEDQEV
Outline: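 Reporter transcripts were measured by RT-PCR with capillary electrophoresis after 24 h dosing of HepG2 carrying transiently transfected multi-reporter units, including a chimeric frog TRa-GAL4 construct. Activity was taken as increase over DMSO vehicle.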

[9] = target: human Thyroid hormone Receptor beta (TRb), THRB (gene 7068) (UniProt P10828); test: ATG_hTRb_XSP2: Attagene TRANS-FACTORIAL Multi-Species (XSP2) HepG2 Assay for human Thyroid hormone Receptor beta (TRb) (AID 2283840);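 note: actives raise reporter mRNA so potency reflects agonist-like gain of signal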
Chain of human Thyroid hormone Receptor beta (TRb), THRB (gene 7068) (P10828 whole entry, looked up, the tested form may be a part): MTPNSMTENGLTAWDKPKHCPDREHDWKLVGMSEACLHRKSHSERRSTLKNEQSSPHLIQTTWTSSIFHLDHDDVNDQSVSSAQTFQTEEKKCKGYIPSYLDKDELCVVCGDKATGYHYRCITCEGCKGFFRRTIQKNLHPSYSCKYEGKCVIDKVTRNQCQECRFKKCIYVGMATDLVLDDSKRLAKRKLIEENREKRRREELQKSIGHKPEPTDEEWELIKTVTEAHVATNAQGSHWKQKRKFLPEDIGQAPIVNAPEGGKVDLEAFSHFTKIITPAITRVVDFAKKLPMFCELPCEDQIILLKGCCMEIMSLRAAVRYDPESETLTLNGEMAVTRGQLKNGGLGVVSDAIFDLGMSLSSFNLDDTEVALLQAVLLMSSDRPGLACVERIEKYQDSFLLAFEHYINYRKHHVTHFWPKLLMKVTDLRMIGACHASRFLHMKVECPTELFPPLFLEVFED
Outline: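 Activity of exogenous human TRb–Gal4 fusion measured by reporter mRNA from RT-PCR and capillary electrophoresis, 24 h after dosing transfected HepG2. 6-alpha-fluorotestosterone (3 nM) and norgestrel (1.5 nM) present. Gain-of-signal fit relative to DMSO.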

Measured: outcome

O=C(c1ccccc1)c1ccc(O)cc1O
not listed: [7] | [8] | [9]
inactive: all other assays above

C[C@]12CC[C@H]3C(=CCc4cc(O)ccc43)[C@@H]1CCC2=O
not listed: [2] | [3]
inactive: all other assays above
